According to PubChem BioAssay AID1347413 (National Center for Advancing Translational Sciences (NCATS), 2020):
Activity calls are given as the source filed them. A call without a number means that no potency is given here. Calls follow the shape of the dose curve; as a rule, active = well fitted curve in the direction sought with a large enough effect; inactive = no such curve, though single readings can be large or run the other way.

Assay: qHTS to identify inhibitors of the type 1 interferon - major histocompatibility complex class I in skeletal muscle: tertiary screen by RT-qPCR, retest select compounds
Details: C25cl48 myoblasts, IFN-beta, HLA-B RT-qPCR, 24 h; series mostly up to 49.8 µM
From the text: Assay Submitter (PI): Travis B. Kinder Ph.D. & James Inglese Ph.D. Assay Development and Screening Technology Laboratory (ADST) National Center for Advancing Translational Sciences (NCATS), Rockville, MD National Institute of Health (NIH), Bethesda, Maryland Idiopathic inflammatory myopathies, collectively referred to as myositis, are a group of rare autoimmune diseases characterized by skeletal muscle inflammation, weakness, and usually accompanied by systemic pathologies of the skin, lungs, or vasculature. Current immunosuppressive therapies and glucocorticoids are often not curative and are accompanied by harsh side effects, especially in children with juvenile myositis. We initiated a drug repurposing and development program to identify more targeted, less toxic therapeutics to treat myositis. Although its cause is not known, muscle from a subset of patients have an abundance of the inflammatory type 1 interferon (IFN) and a down-stream product major histocompatibility complex class I (MHC class I), which are both thought to contribute to damage and weakness. We conducted quantitative high throughput screening (qHTS) on 6,576 compounds (4,679 unique) through a series of cell-based assays to identify those that inhibit the IFN-stimulated expression of MHC class I in muscle precursor cells (myoblasts). The compound identification and evaluation strategy utilized a primary screen with reporter-tagged MHC class I in genome-engineered myoblasts, ATP content counter screen for viability, HLA-ABC immunofluorescence secondary screen, and HLA-B RT-qPCR tertiary screen. To determine if active compounds identified by qHTS in HLA-B HiBit reporter cells, and confirmed by HLA-ABC immunofluorescence, can inhibit the transcription of HLA-B mRNA, compounds were assayed by RT-qPCR. […] Briefly, five compounds identified from primary, counter, and secondary screening as inhibitory with minimal cytotoxicity were dispensed into 384-well plates using acoustic dispensing in a 6-point, 1:7 titration with a high final concentration of 10 uM. Normal immortalized human myoblasts C25cl48 were added to the plate with 4.0 ng/ml human IFN-beta for 24 hours, and cells were harvested and assayed by the Cells-to-Ct kit with TaqMan assays (Thermo Fisher).
PROTOCOL TABLE (as described by Inglese et al., 2007) SEQUENCE No. (e.g., 1, 2, 3, etc.); PARAMETER (e.g., Cells, Incubation, Reagent, etc.); VALUE; DESCRIPTION 0; Compounds; 150 nl; Follow-up compounds dispensed at 150 nl/well with Labcyte Echo 655 acoustic dispenser into one Corning white/clear bottom, high base TC 384-well plates (3765) 1a; Cells; 30 uL; Using a p200 manual pipette, seed 780 cells/well into 1 plate in 30 ul/well of iHSKM growth medium without dexamethasone into columns wells A1-A6. […]

| SMILES | Potency |
| --- | --- |
| Cc1ncsc1-c1ccc([C@H](C)NC(=O)[C@@H]2C[C@@H](O)CN2C(=O)[C@@H](NC(=O)COCCCOCCNC(=O)C[C@@H]2N=C(c3ccc(Cl)cc3)c3c(sc(C)c3C)-n3c(C)nnc32)C(C)(C)C)cc1 | 164 nM (active) |
| C[C@]12C=CC(=O)C=C1CC[C@@H]1[C@@H]2[C@@H](O)C[C@@]2(C)[C@H]1CC[C@]2(O)C(=O)CO | inactive |
| CC(=O)OCC(=O)[C@@]12OC(C)(C)O[C@@H]1C[C@H]1[C@@H]3C[C@H](F)C4=CC(=O)C=C[C@]4(C)[C@@]3(F)[C@@H](O)C[C@@]12C | inactive |
| CS[C@H]1SC[C@@H]2C(=O)N(C)[C@H](C(C)C)C(=O)OC[C@H](NC(=O)c3cnc4ccccc4n3)C(=O)N[C@H](C)C(=O)N(C)[C@H]1C(=O)N(C)[C@H](C(C)C)C(=O)OC[C@H](NC(=O)c1cnc3ccccc3n1)C(=O)N[C@H](C)C(=O)N2C | 2.9 nM (active) |
